Screening data as filed in PubChem.
Tau fluor cs: counter-screen for tau fibril formation inhibitors | actives 0.93% (n = 280,000) | tau K18 P301L Alexa594 fluorescence, heparin fibrillization | Potency, µM (doses to about 57.7 µM), inactives show at the highest dose activity change, negative = decrease | AID 1463; also: nearly all actives have a fitted effect of over 55% in size
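Human tau K18 P301L (15 uM unlabeled, 0.24 uM Alexa 594-labeled) in 100 mM sodium acetate pH 7 with 20 uM heparin, 6 hr at 37 C. ThT 30 uM added, 1 hr ambient; Alexa 594 FP and total fluorescence read at 555/632 nm.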
Tau FP inhib: inhibitors of human tau fibril formation | K18 P301L tau heparin fibrillization, Alexa594 FP, 6 h | Potency, µM (series often up to 57.7 µM), for the others: top-dose activity, negative = inhibition, hits mostly inhibitors | actives 0.39% (n = 280,000) | P10636; also: nearly all actives have a fitted effect of over 55% in size
Target sequence (P10636 561-689 P618L limits assumed): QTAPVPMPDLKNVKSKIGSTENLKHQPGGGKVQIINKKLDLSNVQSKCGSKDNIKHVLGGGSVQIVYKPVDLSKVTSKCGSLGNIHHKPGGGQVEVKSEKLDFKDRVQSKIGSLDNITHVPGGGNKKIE
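Recombinant K18 P301L […], labeled with Alexa 594 at 0.24 uM over 15 uM unlabeled; heparin inducer 20 uM final; 37 C, 6 hr; FP endpoint.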
Gal4-VP16 FLuc: counter-screen for ROR gamma inhibitors: Gal4-VP16 reporter; AID 2546; Drosophila S2 Gal4-VP16 UAS-luciferase, luminescence, 20 h; actives 3.5% (n = 310,000); Potency, µM (series often up to 53.6 µM), for the others: at the top dose activity, negative = inhibition, hits mostly inhibitors;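 also: Gal4-VP16 expression switched on by copper sulfate through the metallothionein promoter; nearly all actives have a fitted effect of over 50% in size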
RORgamma inh: inhibitors of mouse ROR gamma transcriptional activity. P51450. Drosophila S2 Gal4-RORgamma UAS-luciferase reporter, 20 h. Potency, µM (top dose mostly 53.6 µM), for the others: top-dose activity change, negative = inhibition, actives largely listed as inhibitors. actives 5.4% (n = 310,000). AID 2551; also: nearly all actives have a fitted effect of over 60% in size
Target sequence (P51450 whole entry, looked up, the tested form may be a part): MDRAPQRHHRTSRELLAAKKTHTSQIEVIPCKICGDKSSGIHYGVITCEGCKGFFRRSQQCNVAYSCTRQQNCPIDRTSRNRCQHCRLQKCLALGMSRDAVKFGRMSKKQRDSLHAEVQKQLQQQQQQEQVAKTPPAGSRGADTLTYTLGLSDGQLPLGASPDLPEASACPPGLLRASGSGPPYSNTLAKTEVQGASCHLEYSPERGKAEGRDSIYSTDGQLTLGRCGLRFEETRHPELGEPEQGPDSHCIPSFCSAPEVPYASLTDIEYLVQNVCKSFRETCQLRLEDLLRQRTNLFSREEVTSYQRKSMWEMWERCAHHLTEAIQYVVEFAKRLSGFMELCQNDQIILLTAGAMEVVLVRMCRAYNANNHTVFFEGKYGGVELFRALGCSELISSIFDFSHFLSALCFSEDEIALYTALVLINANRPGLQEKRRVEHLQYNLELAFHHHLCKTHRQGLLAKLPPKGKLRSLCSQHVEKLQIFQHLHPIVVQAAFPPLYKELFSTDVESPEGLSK
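Schneider cells (Drosophila), stable Gal4 DBD–ROR gamma + UAS-luc; 1 hr cmpd preincubation; Cu2+ induction 700 uM final; 20 hr ambient; luminescence.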
Tau ThT inhib: tau fibrillization inhibition (ThT binding) | P10636 | actives 2.1% (n = 270,000) | Potency, µM (series often up to 57.4 µM), for the others: top-dose activity, negative = inhibition, most hits filed as inhibitors | AID 1460 | recombinant tau K18 P301L (four-repeat tau fragment), heparin-induced fibrillization, ThT fluorescence; also: nearly all actives have a fitted effect of over 55% in size
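K18 P301L tau (15 uM + 0.24 uM Alexa 594-tagged), heparin 20 uM, NaOAc pH 7, 6 h 37 C; ThT 30 uM, 1 h RT, ex 450/em 510 nm.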
Starred values were filed as active, the others as inactive; ? = inconclusive; . = not tested or not shown; [ ] = remark or other dose. This is a sample that favours compounds with a hit; in the whole collection about 7.3% have one here. Calls follow the shape of the dose curve; as a rule, active = well fitted curve in the direction sought with a large enough effect; inconclusive = small, poorly fitted or top-dose-only effect, or another doubt; inactive = no such curve, though single readings can be large; an effect the other way counts as inactive or inconclusive. % is scaled to controls: 0 for no effect and ±100 for the full control effect; potency is read from the fitted curve at half-maximal effect.

SMILES	Tau fluor cs	Tau FP inhib	Gal4-VP16 FLuc	RORgamma inh	Tau ThT inhib
C/C(=N\NC(=S)Nc1cccc(C)c1)c1ccco1	7%	5%	-27%	?	-1%
CCOc1ccc(C(=O)NC(=S)Nc2ccccn2)cc1[N+](=O)[O-]	-15%	-5%	?	0.71µM*	?
COc1c(C)cc(S(=O)(=O)NCCc2c(C)[nH]c3ccccc23)c(C)c1C	16µM*[quencher]	?	.	.	?
COc1ccc(CNC(=O)Cc2nn(C)c(=O)c3ccccc23)cc1	3%	-3%	8.9µM*	?	0%
COc1ccc(CNC(=S)Nc2ccc3nc(N4CCOCC4)cc(C)c3c2)cc1	?	16%	-93%	10µM*	?
O=C(O)c1cc(NC(=O)c2ccc3c(c2)C(=O)N(Cc2cccnc2)C3=O)cc(C(=O)O)c1	.	.	-11%	0%	.
CCc1ccc(OC(=O)CSc2nnc(-c3ccc4c(c3)OCO4)o2)cc1	1%	-3%	.	.	-2%
Cc1cccc(NC(=O)CS(=O)(=O)Cc2ccccc2)n1	-7%	-7%	9%	-7%	-5%
O=C(Nc1ccc(O)c(-c2nc3ccccc3o2)c1)C1(c2ccccc2)CCCC1	-19%	-2%	8.9µM*	5.6µM*	7%
CCCCc1ccc(/C=C2\C(=O)c3ccccc3C(O)=C2C(=O)OCC)cc1	?	?	7%[0.365 µM]	10µM*	18µM*
Nc1nc(Sc2c([N+](=O)[O-])cc(C(F)(F)F)cc2[N+](=O)[O-])n[nH]1	?	-4%	16µM*	10µM*	?
Cc1cc([N+](=O)[O-])ccc1NC(=O)C(C)NC1CCCCC1 (configuration not stated)	.	.	-4%	-1%	.
Cc1c(Cl)cccc1NC(=S)NCC(c1cccnc1)N(C)C (configuration not stated)	-10%	-5%	3%	-35%	-11%
O=C(c1cc(C(F)(F)F)cc(C(F)(F)F)c1)N1CCC2(CC1)CCN(c1ccccn1)CC2	.	.	-16%	-2%	.
CC1=CC(C)(C)NC(=S)N1c1ccccc1C	-7%	-3%	0%[10 µM]	2.2µM*	-6%
O=C(CCN1CCN(Cc2ccccc2)CC1)NNC(=O)Nc1cccc([N+](=O)[O-])c1	.	.	-8%	9%	.
COc1cc(/C=C2\SC(=S)N(NS(=O)(=O)c3ccccc3)C2=O)ccc1O	-5%	5%	3%	7%	14µM*
O=C(COC(=O)c1cccc(NC(=O)c2ccc(Br)cc2)c1)c1ccc(Cl)cc1	-18%	?	.	.	-8%
COc1ccc(Oc2ncc3nc(-c4cc(F)cc(F)c4)c(=O)n(C)c3n2)cc1	.	.	8%	9%	.
NC(=O)/C=C\C(=O)Nc1cccc(C(F)(F)F)c1	-6%	0%	13µM*	?	?
N#CC1=C(N)C(C#N)(C#N)C(c2cccnc2)C2CCCC=C12 (configuration not stated)	-7%	?	2%	?	?
Nc1c(-c2ccccn2)cnn1-c1nc(-c2ccc(F)cc2)cs1	?	-14%	-14%	5µM*	?
CCOC(=O)N1CCc2c(sc3c2C(=O)NC(c2ccc(N(C)C)cc2)N3)C1 (configuration not stated)	-15%	-19%	.	.	0.89µM*
Cc1ccc(Cl)cc1NC(=O)Cn1c(=O)n(CCCS(=O)(=O)C2CCCCC2)c(=O)c2ccccc21	?	-3%	.	.	1%
O=C(CC1SC(=Nc2ccccc2)N(CCc2ccccn2)C1=O)Nc1ccc(F)cc1 (configuration not stated)	-16%	-2%	4%	35%	3%
SMILES	Tau fluor cs	Tau FP inhib	Gal4-VP16 FLuc	RORgamma inh	Tau ThT inhib
COc1ccccc1NC(=S)NC(=O)/C=C/c1ccco1	-15%	-13%	20µM*	13µM*	?
COc1ccc(/C=N/NC(=O)c2ccncc2)cc1CN1CCOCC1	-3%	0%	-1%	-16%	-4%
COc1ccc(C(=O)/C=C/Nc2ccc([N+](=O)[O-])cc2C)c(OC)c1	-28%	?	-28%	-7%	?
COC(=O)c1c(C)c2c(C)cc3ccccn3c-2c1C(=O)OC	?	17%	5%	1%	13µM*
COc1cc(/C=C2\SC(=O)N(c3cccc(Cl)c3)C2=O)cc([N+](=O)[O-])c1O	?	2%	-10%	28%	8.9µM*
CS(=O)(=O)CCCCN=C=S	-6%	-4%	-16%	13µM*	-14%
COc1ccc(-c2csc(N3N=C(C)C(C)C3=O)n2)cc1 (configuration not stated)	-10%	3%	?	8.9µM*	?
S=C(NCc1ccco1)Nc1ccc(Oc2ccc(Cl)cc2)cc1	?	?	11µM*	2.8µM*	-16%
O=c1[nH]c2cc(C(F)(F)F)c(N3CCOCC3)cc2n(CP(=O)(O)O)c1=O	-17%	-10%	8%	-8%	-8%
c1ccc(-c2nc(N3CCCCCC3)c3ccccc3n2)nc1	-14%	-7%	2.5µM*	1.1µM*	-8%
Cn1ccnc1C(=O)c1cccc([N+](=O)[O-])c1	-1%	8%	0%	-7%	-4%
Cc1ccc(Sc2ccc(N3CCC(C(=O)Nc4ccc(Cl)cc4)CC3)nn2)cc1	-16%	-15%	.	.	3%
CCCOc1ccc(C(=O)N(Cc2ccc(Cl)cc2)Cc2ccco2)cc1	-12%	4%	.	.	?
O=C1NC(=S)N/C1=C/c1cc([N+](=O)[O-])ccc1O	-20%	-1%	2%	-18%	16µM*
Cc1cccc(-c2noc(-c3ccc(NC4CCCC4)c([N+](=O)[O-])c3)n2)c1	-8%	-7%	.	.	2%
Cc1nnc(NC(=O)c2ccccc2)s1	2%	-6%	.	.	3%
Cc1cnc(CNc2ncnc3ccc(-c4cccc(C#N)c4)cc23)cn1	-18%	-8%	-18%	10%	-14%
C[C@@H]1O[C@H](O[C@@H]2[C@H](C)O[C@H](O[C@@H]3[C@H](C)O[C@H](O[C@H]4CC[C@]5(C)[C@@H](CC[C@@H]6[C@H]5C[C@@H](O)[C@]5(C)[C@@H](C7=CC(=O)OC7)CC[C@]65O)C4)C[C@@H]3O)C[C@@H]2O)C[C@H](O)[C@@H]1O	.	.	7%[17 µM]	4µM*	.
C/C=C\C1=C(CO)[C@H](O)[C@H]2O[C@H]2[C@H]1O	-9%[11.6 µM]	-11%[11.6 µM]	5%[10 µM]	2%[10 µM]	-6%[11.5 µM]
Cc1ccc(Cl)cc1NC(=O)c1ccc(-c2nc(CSc3ccccc3)c(C)o2)cc1	-13%	-4%	.	.	-5%
Cc1ccc2oc(C(=O)N(Cc3cccc(F)c3)C3CCS(=O)(=O)C3)c(C)c2c1 (configuration not stated)	-12%	-12%	.	.	-4%
